The whole screen tested about 52,000 compounds, of which about 4,300 (8.3%) were called active. What follows is part of a selection rich in actives, with near analogues and random picks from the rest. Values without a mark were called inactive. Rule as the data show it: active = survival mostly below about 52% (no sharp cut-off); inactive = mostly above about 56%.
Tested on: DeltatarO mutant
Assay: growth inhibition of S. aureus wild type versus tarO mutant, primary screen, teichoic acid synthesis inhibitors, RN4220, OD600 (AID 463173)
Settings: OD600, 18 h, hits give low values, screened at 18.75 µg/mL (by protocol)

Compound | survival
CCOC(=O)C1(C)C=C(Nc2cccc(C)c2)C(=O)N1c1ccccc1 (stereo unspecified) | 15% (active)
CCOC(=O)c1cc2c(=O)n3ccccc3nc2n(Cc2ccco2)c1=NC(=O)c1cccc(F)c1 | 17% (active)
CCOc1ccccc1OCCCCn1c(-c2ccc(Cl)cc2)nc2ccccc2c1=O | 45%
Cc1ccc(-c2csc(=Nc3ccccc3)n2CCCO)cc1 | 5% (active)
Cc1c(CCNC(=O)c2c(F)cccc2F)sc2nc(-c3ccc(F)cc3)nn12 | 117%
COc1cc(OC)c(NC(=O)CSC2=Nc3ccccc3N=C(c3ccc(F)cc3)C2)cc1Cl | 65%
Cc1cc(NC(=O)CCc2nc3cccnc3n2-c2ccccc2)ccc1Br | 31% (active)
COc1ccc(C)cc1Nc1cc(C)nc(C)n1 | 66%
O=C(Nc1ccccc1F)C(Cc1ccccc1)N1Cc2ccccc2C1=O (stereo unspecified) | 60%
Cc1ccc(Cl)cc1NC(=O)Cn1cc2c(n1)CCCCC2 | 68%
CCc1ccc(NC(=O)Cn2ccn(-c3ccc(OC)cc3)c(=O)c2=O)cc1 | 67%
Cc1ccc(CCNc2nc3ccccc3c3nc(-c4cccnc4)nn23)cc1 | 66%
Cc1cccc(N2CCN(C(=O)c3ccc(CS(=O)c4cccc(Cl)c4)o3)CC2)c1C (stereo unspecified) | 51% (active)
CC(C)(C)C(=O)NC1CC(=O)N(c2ccc3c(c2)OCCO3)C1 (stereo unspecified) | 125%
CCN(CC)CCOC(=O)c1ccc(Nc2c3c(nc4ccccc24)CCC3)cc1 | 94%
COc1ccc(NC(=O)c2cnc(N3CCCCC3)c3ccccc23)cc1Cl | 78%
Fc1ccc(CNc2cc(-c3ccccc3)nc3nncn23)cc1 | 17% (active)
Cc1cc(C)cc(NC(=O)CSc2nc3nccnc3c(=O)n2CCc2c[nH]c3ccccc23)c1 | 38% (active)
Cc1nc(SC(C)C(=O)Nc2ccccc2Cl)cc(-c2ccccc2)n1 (stereo unspecified) | 61%
COc1ccc(CCNC(=O)CCCCn2c(=O)c3ccccc3n(Cc3cc(C)ccc3C)c2=O)cc1OC | 108%
COc1ccc(-c2noc(-c3ccc(C)cc3Cl)n2)cc1OC | 136%
Cc1ccc2c(CNCCc3ccc(Cl)cc3)c(C(=O)O)n(Cc3ccc(F)cc3)c2c1 | 8% (active)
COc1cc(Cl)c(NC(=O)c2cc(CN3CCCC3)on2)c(OC)c1 | 94%
COc1ccccc1NC(=O)c1c(NCc2ccc(OC)c(OC)c2OC)sc2c1CCCC2 | 93%

Compound | survival
COc1ccc(NC(=O)CN(c2cccc(C)c2C)S(=O)(=O)c2ccccc2)cc1OC | 61%
Cc1ccc2[nH]c(=O)c3cc(C(=O)NCCCN4CCC(C)CC4)sc3c2c1 | 85%
COc1ccc(-c2nc3ccccc3o2)cc1NC(=O)c1ccc(OCC(C)C)cc1 | 40%
Cc1ccc(Nc2c(-c3ccc(Br)o3)nc3ccccn23)cc1 | 112%
COc1ccc(Cl)cc1NC(=O)CN(c1cccc(C)c1C)S(=O)(=O)c1ccccc1 | 72%
COc1ccc(C2c3c(oc4ccc(F)cc4c3=O)C(=O)N2Cc2ccc3c(c2)OCO3)cc1 (stereo unspecified) | 59%
Cc1ccc(CNC(=O)CSc2nc3ccsc3c(=O)n2-c2ccc(C(=O)O)cc2)cc1 | 95%
CC(C)CCNC(=O)c1ccc(Cn2c(SCC(=O)NC(C)C)nc3ccccc3c2=O)cc1 | 144%
COC(=O)c1cc(NC(=O)Cn2nc(-c3ccccc3)c3c(c2=O)CCCC3)cc(C(=O)OC)c1 | 24% (active)
Cc1oc(CC(C)C)cc1C(N)=O | 100%
Cc1ccc(CN2CCC(CNc3ncnc4onc(-c5ccc(Cl)cc5)c34)CC2)cc1 | 80%
O=C(NCCCc1nc2ccccc2n1Cc1ccccc1F)c1ccco1 | 63%
COc1ccc(NC(=O)Cn2nnnc2-c2ccccc2F)c(C)c1 | 74%
Cc1cccc(N2CCN(C(=O)c3ccc4c(c3)N(Cc3ccccc3)C(=O)c3ccccc3S4(=O)=O)CC2C)c1 (stereo unspecified) | 63%
CCOc1ccc(Oc2nc(NCC(C)C)nc(N3CCOCC3)n2)nn1 | 79%
COc1ccc(CNC(=O)C(CCSC)NS(=O)(=O)c2ccc3c(c2)oc(=O)n3C)cc1 (stereo unspecified) | 69%
Cc1ccc(COc2ccc3oc(-c4ccccc4)c(C(=O)O)c3c2)cc1 | 34% (active)
O=C(O)CC1CCCC(c2ccccc2)C1=O (stereo unspecified) | 91%
COc1ccc(CC(=O)NCc2nc3cccnc3n2Cc2ccc(C)cc2)cc1 | 92%
CC(=O)c1cccc(N(C(=O)Cn2nnc3ccccc32)C(C(=O)NCc2ccccc2)c2ccc(F)cc2)c1 (stereo unspecified) | 85%
CCC(Sc1ncnc2sc3c(c12)CCCC3)C(=O)OCC(C)C (stereo unspecified) | -6% (active)
COc1ccccc1CNC(=O)CCc1c(C)nc2cc(-c3ccccc3OC)nn2c1C | 58%
CC(C)c1cnc2c(c1SCC(=O)Nc1cccc([N+](=O)[O-])c1)c(=O)n(C)c(=O)n2C | 69%
O=C(Cn1nc2c(cc1=O)CCCC2)NCc1ccc(Cl)cc1 | 115%

Compound | survival
Cc1c(-c2ccccc2)nc2c(Cl)cccc2c1C(=O)OCC(=O)c1ccc(F)cc1 | 75%
O=C1CC(c2nc(-c3ccccc3)no2)CN1c1ccc2c(c1)OCCO2 (stereo unspecified) | 93%
CCOc1ccccc1NC(=O)c1c(NCc2ccc(C)o2)sc2c1CCCCC2 | 95%
Fc1ccc(Nc2c3c(nc4nncn24)CCC3)cc1 | 74%
COc1cc2ccccc2cc1C(=O)Nc1cccc(-c2nc3cc(C)c(C)cc3o2)c1 | 41% (active)
Cc1cc(Cl)ccc1OCC(=O)N(Cc1ccc(N(C)C)cc1)C1CCS(=O)(=O)C1 (stereo unspecified) | 39% (active)
CC(C)c1cc(-c2nc(-c3ccc(Br)cc3)no2)n[nH]1 | 95%
CCN(C(=O)c1cccs1)c1nnc(-c2cccc(C)c2)s1 | 93%
COc1ccc(CCNS(=O)(=O)c2ccc(F)c(C(=O)Nc3ccc(Cl)cc3)c2)cc1OC | 104%
CCOC(=O)c1ccc(N2CCN(c3cccc(Cl)c3)CC2)c(NC(=O)Nc2ccc(Cl)cc2)c1 | 92%
CCOC(=O)Cn1c(=O)c2c(nc3n2CCN3c2ccc(CC)cc2)n(C)c1=O | 79%
CC(=O)c1cc2c(cc1N/C(=N/S(=O)(=O)c1ccc(Br)cc1)c1ccccc1)OCO2 | 69%
COc1cc(/C=C(\C#N)c2nc3ccccc3n2C)cc(OC)c1OC | 47% (active)
Cc1ccc(-c2ccc(=O)n(C(C)C(=O)Nc3ccccc3Cl)n2)cc1C (stereo unspecified) | 66%
Oc1ccc(NCc2ccc(OCc3ccccc3Cl)cc2)cc1 | 35% (active)
CCN(CC)C(=O)Cn1c(=O)n(CCCCCC(=O)Nc2ccccc2)c(=O)c2sccc21 | 82%
N#CSc1cnc(NC2CCCCC2)s1 | 1% (active)
CCc1ccc(NC(=O)Cn2c(=O)n(CCC(C)C)c(=O)c3cccnc32)cc1 | 76%
COc1ccc(OC)c2sc(N3CCN(C(=O)CCS(=O)(=O)c4ccc(F)cc4)CC3)nc12 | 94%
CC(=O)CSc1nnc2cc(C)c3cc(C)cc(C)c3n12 | 106%
COC(=O)c1ccc(NC(=O)CCNS(=O)(=O)c2cccc3nsnc23)cc1 | 65%
Cc1noc2ncnc(N3CCN(c4cccc(C(F)(F)F)c4)CC3)c12 | 71%
COc1ccccc1C(=O)NCC(=O)O | 76%
CCC(=O)N1c2ccccc2CC1C(=O)NCc1ccc(OC(C)C)cc1 (stereo unspecified) | 97%

Compound | survival
CCCC(=O)Nc1cccc(-c2nc3ncccc3o2)c1 | 66%
COCCCN(Cc1ccco1)C(=O)c1cc2c(s1)-c1ccccc1OC2 | -3% (active)
Cc1cc(C)c(OCCOCCn2c(-c3ccc(Cl)cc3)nc3ccccc3c2=O)c(C)c1 | 43% (active)
Cc1ccc(CNC(=O)C2CCC(CNS(=O)(=O)c3ccc4c(c3)CCCC(=O)N4)CC2)cc1 (stereo unspecified) | 79%
COc1ccc(-c2cccc(NS(=O)(=O)c3cc(C)c(Cl)cc3C)c2)nn1 | 102%
Cc1ccc(CNC(=O)CSc2nc3ccccc3nc2Cc2ccc(C)cc2)cc1 | 71%
CCOc1cccc(OCCCn2c(-c3ccc(Br)cc3)nc3ccccc3c2=O)c1 | 64%
Cc1cccc(N2CCN(c3ncnc4onc(C)c34)CC2C)c1 (stereo unspecified) | 77%
Clc1cccc(-c2noc3ncnc(NC4CCCCC4)c23)c1 | 68%
CCOc1ccc(-c2nc(Cn3c(=O)cc(-c4ccccc4)c4c(C)nn(C)c43)c(C)o2)cc1 | 128%
CCN(CC)C(=O)C1CCN(Cc2cccc(OC)c2OC)CC1 | 99%
CCOc1ccc(-n2c(=O)c3c(C)c(C(=O)N(C)C)sc3n(Cc3cc(C)ccc3C)c2=O)cc1 | 0% (active)
COc1cccc(-c2cc(C(=O)Nc3c(C)nn(Cc4ccccc4Cl)c3C)no2)c1 | 34% (active)
CCc1cccc(NC(=O)CN2C(=O)COc3ccc(S(=O)(=O)Nc4ccccc4)cc32)c1 | 82%
Cc1nc(SCC(=O)N2c3ccccc3CCc3ccccc32)n[nH]1 | 102%
CCOc1ccc(C(=O)Nc2cc(-c3nc4cc(OC)ccc4o3)ccc2C)cc1[N+](=O)[O-] | 62%
CCc1ccc(NC(=O)Cn2c(=O)n(-c3cc(OC)c(OC)c(OC)c3)c(=O)c3ccccc32)cc1 | 72%
Cc1ccccc1Nc1c(-c2ccsc2)nc2c(C)cccn12 | 8% (active)
CC(C)(C)NC(=O)c1cnn(-c2ccccc2)c1C1CCN(C(=O)OC(C)(C)C)CC1 | 78%
COc1ccc(S(=O)(=O)NCCc2csc3nc(-c4ccccc4)nn23)cc1OC | 72%
Cc1cccc(NC(=O)C2CCCN(S(=O)(=O)c3ccc4c(c3)CCCC(=O)N4)C2)c1 (stereo unspecified) | 95%
Cc1ccc(-n2nc3c(=O)n(CCCC(=O)NCc4ccccc4C)nc(C)c3c2C)cc1 | 120%
CCOc1ccc(CCNC(=O)C2CCN(C(=O)N3CC(CC)Oc4ccc(C)cc43)CC2)cc1 (stereo unspecified) | 63%
Cc1cccc(NC(=O)Nc2ccc(Br)cc2)n1 | 126%

Source: PubChem BioAssay AID463173 (ICCB-Longwood Screening Facility, Harvard Medical School, 2010)
